# Assay outcomes deposited in PubChem BioAssay by The Scripps Research Institute Molecular Screening Center.
# hcDAF-12 act: H. contortus DAF-12 activation, primary screen; HEK293 hcDAF-12 lit1-tk-luc reporter, luminescence; 0% DMSO, 100% Δ7-dafachronic acid; activation, % at 6.8 µM; 370,000 tested, 1.4% active; AID 652067;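 active = activation above the mean of all tested compounds plus 3 SD, cut at about 5.5% in these data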;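 note: 100% = response to 3 µM Δ7-dafachronic acid high control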
# ssDAF12 agonist: activators of S. stercoralis DAF-12 nuclear receptor; HEK293 ssDAF-12/GRIP1 lit1-tk-luc reporter, luminescence; % of 3 µM dafachronic acid response; activation, % at 6.8 µM; 370,000 tested, 1% active;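 active = activation above the mean over all tested compounds plus 3 SD, cut at about 0.9% in these data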;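 note: 0% = DMSO-only wells and 100% = 3 µM delta7-dafachronic acid wells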
# DAX1 inh-1: inhibits human nuclear receptor DAX1. inhibition, % at 6.75 µM. AID 504766. 340,000 tested, 0.99% active. HEK293 Gal4-DAX1 luciferase reporter, luminescence;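 active = inhibition above the mean over all tested compounds plus 3 SD, cut at about 4.2% in these data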;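 note: 0% = DAX1-transfected cells with DMSO and 100% = empty-vector control cells with DMSO; inhibition shows as a rise in luminescence from relieved DAX1 repression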
# Target sequence (P51843 207-470 limits assumed): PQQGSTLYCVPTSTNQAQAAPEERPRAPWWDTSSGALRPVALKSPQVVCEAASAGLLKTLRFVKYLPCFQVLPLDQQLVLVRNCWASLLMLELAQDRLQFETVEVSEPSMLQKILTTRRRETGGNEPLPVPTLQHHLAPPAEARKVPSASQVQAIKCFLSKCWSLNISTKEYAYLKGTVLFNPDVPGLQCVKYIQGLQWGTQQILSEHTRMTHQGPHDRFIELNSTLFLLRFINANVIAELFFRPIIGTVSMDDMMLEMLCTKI
# SMARCA2 activ: activators of SMARCA2 function. MG213 cells, MMTV-luciferase reporter, dexamethasone, overnight. activation, % at 9.1 µM. 370,000 tested, 1% active. AID 652017; in the data active = activation above about 7.8%;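 note: 0% = vehicle wells and 100% = reference activator wells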
# hgDAF12 agonist: activates the H. glycines DAF-12 receptor ligand-binding domain; 370,000 tested, 1.8% active; HEK293 GAL4-hgDAF12 UAS-luciferase reporter, agonist luminescence; normalized to butyrate control; activation, % at 6.8 µM;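 active = activation above a cutoff set at the mean of all screened compounds plus 3 SD, cut at about 10% in these data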;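 note: 0% = DMSO wells and 100% = sodium butyrate wells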
# DAX1 inh-2: DAX1 (NR0B1) inhibition, primary screen; HEK293T StAR-luciferase reporter, SF-1/DAX-1 repression relief; inhibition, % at 6.8 µM; 370,000 tested, 1.1% active;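 active = inhibition above the mean over all tested compounds plus 3 SD, cut at about 3.6% in these data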;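 note: 0% = DAX-1 cells with DMSO and 100% = cells lacking DAX-1 with DMSO; higher inhibition means more luminescence from relief of DAX-1 repression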
# * marks the source's active call; other numbers are inactive results; . = no result shown. Most compounds without a hit are left out; they make up all but 4.8% or so of the library.
SMILES,hcDAF-12 act,ssDAF12 agonist,DAX1 inh-1,SMARCA2 activ,hgDAF12 agonist,DAX1 inh-2
C/C(CC(=O)Nc1cccc2c1CCCC2)=N\NC(=O)c1ccccc1N,1,-1,2,3,5,0
COc1ccc2[nH]c3c(c2c1)CCN1C(=O)N([C@@H](C)C(=O)NCC2CCCO2)C(=O)[C@]31C (stereo partly drawn),2,-1,5.7*,1,6,0
CSc1nc(N)nc(C2CC2)n1,1,-1,4.8*,-4,-1,0
C/C(CC(=O)NC(C)(C)C)=N\NC(=O)c1ccccc1N,2,0,4.7*,3,10,3
O=C1CN(c2ccccc2)C(=S)N1c1ccccc1,1,-1,4.4*,1,3,1
CN(C)c1cccc(Nc2ccc(-c3ccc(OC(F)(F)F)cc3)cn2)c1,-1,-1,.,-5,-6,0
Cc1cc(C)c(S(=O)(=O)Nc2nnc(C)s2)c(C)c1,-1,-1,1,1,1,0
COc1ccc2cc(C(=O)NCCCN3CCCC3=O)[nH]c2c1,6.2*,0,0,3,4,1
COc1ccc(OCc2cc(C(=O)N3CCCCCC3)no2)c(Cl)c1,-1,0,1,2,9,4.1*
CC(=O)c1ccc(NC(=S)NC(=O)c2c(Cl)c(C)nn2C)cc1,-1,-1,4.7*,-2,-3,0
Cc1ccc(-c2nc3sc(C#N)c(N)n3c(=O)c2C#N)cc1,3,0,4.8*,4,9,0
Cn1c2ccccc2c2cc(C(=O)O)ccc21,5.9*,0,1,-3,0,2
O=C(c1ccccc1C(F)(F)F)N1CCN(S(=O)(=O)c2ccccc2)CC1,-1,-1,7.5*,1,-1,1
COc1ccc(-c2[nH]ncc2CN(C)CCCN2CCOCC2)cc1F,-1,-1,5.9*,3,0,0
COC(=O)c1cc2c(c3c4ccccc4n(S(=O)(=O)c4ccccc4)c13)C(=O)N(C)C2,3,0,.,-5,-1,-1
Cc1ccc(NC(=O)C2CC(=O)N(C(C)C)C2)cc1C (stereo not drawn),-1,-1,1,-2,-3,0
C=CCn1c(=NC(=O)c2cccc(N3C(=O)CCC3=O)c2)sc2cccc(OC)c21,-2,-1,4.8*,-2,0,-1
CCOc1cccc(-c2c(C(=O)N/N=C(\C)c3cccs3)nnn2-c2nonc2N)c1,-5,-2,-1,-3,-1,-1
CCC(C)CCN1C(Nc2ccccc2)=NC[C@@H]1CC(C)C (stereo partly drawn),-1,-1,4.8*,-1,2,0
C=CCn1c(=O)c(C(=O)Nc2ccc(C)cc2)c(O)c2ccccc21,2,1.0*,0,-4,4,0
CCOC(=O)c1sc(NC(=O)c2cccnc2)nc1C,5.9*,-1,2,-1,1,0
Cc1ccc(C(=O)/C=C/Nc2cccc(O)c2)cc1,1,-1,-1,2,4,1
O=C(COc1ccc(Cl)cc1)NNC(=O)c1ccc2c(=O)n3c(nc2c1)CCC3,0,-1,-1,1,-2,4.1*
COc1ccc(-c2cc3c(=O)n(CC(=O)NCc4cccnc4)ncn3n2)cc1,6.1*,0,-1,3,11*,3.8*
COCC(C)NC(=O)NC(=O)c1ccc(Cl)cc1 (stereo not drawn),0,1.1*,0,1,0,2
SMILES,hcDAF-12 act,ssDAF12 agonist,DAX1 inh-1,SMARCA2 activ,hgDAF12 agonist,DAX1 inh-2
COc1ccc(C(=O)c2c3ccc(OC)cc3[n+]([O-])n2Cc2ccc(C(N)=O)cc2)cc1,6.3*,1,2,2,4,0
O=C1NC(=S)N(C(=O)c2ccc(F)cc2)/C1=C/c1cccnc1,-1,-1,.,-5,6,0
Cc1ccc(/C=C/C(=O)c2ccc(O)cc2)cc1,2,-1,4.4*,3,11*,0
C[C@@H](NC(=O)[C@@H]1Cc2ccccc2CN1)C(=O)Nc1ccc2c(c1)OCO2,-1,-1,5.2*,-1,3,1
c1ccc(-c2noc(CC3CCCCC3)n2)nc1,5,-1,2,5,12*,3.9*
CCCCN1CC(COCc2ccccc2)Oc2cc(Br)ccc2S1(=O)=O (stereo not drawn),0,-1,1,-3,4,2
O=C(/C=C/Nc1ccc(F)cc1)c1ccc(Br)cc1,3,0,2,7,11*,3
Clc1ccc(N/N=C/c2cccnc2)cc1,6.0*,-1,-1,0,4,0
COCC1CCN(C(=O)c2cc(COc3ccc4c(c3)CCCC4)on2)C1 (stereo not drawn),-2,-1,-1,-1,-1,-1
COc1ccccc1NC(=O)COc1ccccc1C(=O)c1cnn(-c2ccccc2)c1,2,0,-1,5,13*,1
Cc1ccccc1C(=O)N(Cc1ccccn1)CC1CCCO1 (stereo not drawn),-2,0,.,1,3,1
COc1ccccc1C(=O)NNC1=C(C(=O)C(F)(F)F)CCC1,4,0.9*,2,3,8,2
Cc1ccc(-c2cc(-c3nnc(SCC(=O)Nc4cccc5ccccc45)n3N)[nH]n2)cc1,0,-1,.,-6,-1,0
Cc1ccc(NC(=O)CNC(=O)c2ccc3c(c2)OCO3)nc1,-1,-1,0,1,0,0
O=C(NN=C1CCCC1)c1cc(O)cc(O)c1,-1,-1,0,3,3,2
Cn1cc(CN2CCc3c([nH]c4ccccc34)C2C(C)(C)C)cn1 (stereo not drawn),5.9*,-1,0,0,-2,-1
CC(C)(C)C1(O)CC(C(F)(F)F)=NN1C(=O)CCCc1ccccc1 (stereo not drawn),0,-1,4.6*,-2,-1,0
Nc1cccc(-c2nc3cc(S(=O)(=O)c4ccc5oc(-c6cccc(N)c6)nc5c4)ccc3o2)c1,-1,-2,0,-1,-2,0
Cc1nn(-c2ccccc2)c2[nH]c(=O)cc(C(F)F)c12,1,1,1,-1,-1,-1
CN(C)S(=O)(=O)N1CCc2ccccc2C1,-1,0,4.3*,-5,3,-1
O=C1C=C(c2ccc3c(c2)OCCO3)C[C@@H](c2ccc(F)cc2)C1,-1,-1,1,3,3,0
O=C(NCCC1CCCCN1S(=O)(=O)c1cccs1)C(=O)Nc1cccc(F)c1 (stereo not drawn),-1,0,-1,-1,-3,0
